Measurements reported in PubChem BioAssay (NCI).
The panel holds about 83,000 compounds, 20% with a hit somewhere; the sample as a whole holds those more often.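 Compound tested at a single concentration for 48 hours in 96-well plates; a percent growth value below 10 was scored as active.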 Values without a mark were called inactive. The source made the active and inactive calls.

What follows are molecules tested on NCI/ADR-RES ovarian (assay: NCI-60 one-dose screen, 48 h (100 = growth as untreated, 0 = no growth, -100 = all killed)). Details: 10 µM unless noted.
Description: Growth inhibition of the NCI/ADR-RES human […] tumor cell line is measured as a screen for anti-cancer activity. Cells are grown in 96 well plates and exposed to the test compound for 48 hours. Compounds are tested at a single concentration, which is 10^-5 M for most compounds. The reported endpoint is percent growth (GI% or GIPRCNT), where numbers from 0 - 100% represent growth inhibition, and numbers from -100% - 0 represent cell death. For example, a value of 40 represents 60% growth inhibition. A value of 0 means no net growth occurred over the course of the experiment. A value of -40 indicates 40% of cells at the beginning of the experiment died by the end of the experiment. A value of -100 means all cells are dead at the end of the experiment.
NCI-60 Human Tumor Cell Lines Screen was performed using the standard one-dose NCI protocol, which is described in more detail at https://dtp.cancer.gov/discovery_development/nci-60/default.htm.
Compounds with GIPRCNT values below 10 were considered active. Activity score was based on GIPRCNT using the following formula: […]
Score is 0 for GIPRCNT values of 100 or above, 50 for GIPRCNT values of 0, and 100 for GIPRCNT values of -100.
Work on CC(=O)OCC1SC(OC(C)=O)C(NC(=O)/C=C/CCl)C(OC(C)=O)C1OC(C)=O (stereo not given) yielded a growth of 103%.
O=C1Nc2ccc(Br)cc2/C1=N\N=C/c1cn(Cc2ccccc2)c2ccccc12 gave a growth of 99.5%.
In the case of CCOC(=O)c1c(C)nc2c(c1N)CC(=O)N2CCc1ccccc1, the growth is reported as 30.1%.
For Cc1nnc(/N=C2\NC(=O)/C(=C/c3ccsc3)S2)s1, the growth was 94.8%.
With Cc1cc(O)cc(O)c1N=NC1=NCCS1 the growth was 103%.
Molecule CC[C@]12C=CCN3CC[C@@]4(c5ccc(OC)cc5N(C)[C@H]4[C@@](O)(C(=O)OC)[C@@H]1OC(=O)CCC(=O)O[C@H]1CC[C@H]4[C@@H]5CC[C@H]6CC(=O)CC[C@]6(C)[C@H]5CC[C@]14C)[C@@H]32 has a growth of 25.4%.
For COc1ccc([C@H]2[C@@H](F)C(=O)N2c2cc(OC)c(OC)c(OC)c2)cc1F, the growth was 8.4% (active).
In the case of C#C[C@@]1(O)[C@@H](CO)O[C@@H](n2ccc3c(N)ncnc32)[C@@H]1O, the growth is reported as -9.78% (active).
CC(=O)c1cc2c(N)c(C(=O)Nc3ccccn3)sc2nc1C gave a growth of 94.7%.
COc1ccccc1Nc1nnc(-c2ccc(Cl)cc2)o1 showed a growth of 20.8%.
CCOC(=O)c1c(C(F)(F)F)n([O-])c2ccc(Cl)cc2[n+]1=O was tested, and the growth was 8.49% (active).
C=C1C(=O)O[C@H]2[C@H]1CC/C(COC(=O)n1ccnc1)=C\CC[C@@]1(C)O[C@@H]21 showed a growth of 102%.
In the case of N#CC1C(c2ccc(Cl)cc2)=Nc2c(c(-c3ccccc3)nn2-c2ccccc2)C12C(=O)Nc1ccc(Cl)cc12 (stereo not given), the growth is reported as 67.6%.
CN1C(=O)c2cc(Cl)nc3c(NC(=O)c4cccc(Cl)c4)c(Cl)c(NC(=O)c4cccc(Cl)c4)c1c23 showed a growth of 27.5%.
In the case of COc1ccc(-c2cc(-c3nnc(SCC(=O)Nc4ccc(C(C)=O)cc4)o3)c3ccccc3n2)cc1, the growth is reported as 6.03% (active).
O=C(O)C(C(=O)O)c1cccc2ccccc12 gave a growth of 98.9%.
With C=C1C(=O)O[C@H]2[C@H]1CC/C(COC(=O)c1cccnc1N)=C\CC[C@@]1(C)O[C@@H]21 the growth was 31.9%.
With CCCn1c2cc(OCc3cn(-c4ccc(Br)cc4)nn3)ccc2c2ccnc(C)c21 the growth was 63.1%.
For CNc1cccc2c1C(=O)c1cccc(N)c1C2=O, the growth was 85%.
In the case of C=C1C(=O)O[C@H]2[C@H]1CC/C(COC(=O)Nc1nc3ccccc3[nH]1)=C\CC[C@@]1(C)O[C@@H]21, the growth is reported as 92.1%.
Molecule O=C(CSC(=S)N1CCCCC1)Nc1ccccc1 has a growth of 102%.
In the case of O=C(Nc1ccc(S(=O)(=O)NC2CCCCCC2)cc1)C(c1ccccc1)S(=O)(=O)c1ccc(F)cc1 (stereo not given), the growth is reported as 15.1%.
Work on O=C1CC(c2ccc(O)c(O)c2)Oc2cc(O)c([C@@H]3O[C@H](CO)[C@@H](O)[C@H](O)[C@H]3O)c(O)c21 (stereo not given in full) yielded a growth of 110%.
With CN(CCC#N)C(=O)Nc1ccccc1 the growth was 102%.
COc1cc(C2=NNC(c3ccc(N(C)C)cc3)C2)cc(OC)c1OC (stereo not given) was tested, and the growth was -20.7% (active).
Molecule COc1cc2cc(c1Cl)N(C)C(=O)C[C@H](OC(=O)[C@H](C)N(C)C(=O)CCS)C[C@]1(C)O[C@H]1[C@H](C)[C@@H]1C[C@@](O)(NC(=O)O1)[C@H](OC)/C=C/C=C(\C)C2 has a growth of 10.5%.
O=c1[nH]c(-c2cccc(F)c2)cc2cc(F)ccc12 was tested, and the growth was 6.86% (active).
For Cc1cc(C)c(NC(=O)c2sc3nc4c(cc3c2N)CCCCCC4)c(C)c1, the growth was 48.1%.
In the case of Nc1c(C(=O)Nc2ccccn2)sc2nc3c(cc12)CCCCCC3, the growth is reported as 18.8%.
Cc1nc2sc(C(=O)Nc3ccccc3Cl)c(N)c2cc1C(C)O (stereo not given) was tested, and the growth was 71.7%.
Work on COc1ccc(/C=C/C(=O)/C=C(/C=C/c2ccc(OC)c(OC)c2)OB(F)F)cc1OC yielded a growth of 30.1%.
Work on Cc1c(C(=O)Nc2nc3ccccc3[nH]2)cnn1-c1ccccn1 yielded a growth of 106%.
Molecule O=C(CCCC(=O)Nc1ccc(-n2nnc3cc(Cl)c(Cl)cc32)cc1)Nc1ccc(-n2nnc3cc(Cl)c(Cl)cc32)cc1 has a growth of 84.5%.
CCSc1ccc(C2C(Br)C(=O)N2c2cc(OC)c(OC)c(OC)c2)cc1 (stereo not given) was tested, and the growth was 14%.
Cc1ccc(C2=N[C@H]3CCC[C@@H]3N(c3ccccc3)C(C(Cl)Cl)=N2)cc1 gave a growth of 97.9%.
Molecule COc1cccc(NC(=O)Nc2ccc(Oc3ncnc4[nH]c(C)c(C)c34)cc2)c1 has a growth of 83.5%.
C=C1C(=O)O[C@H]2[C@H]1CC/C(COC(=O)CCC(=O)OC/C1=C/CC[C@@]3(C)O[C@H]3[C@H]3OC(=O)C(=C)[C@@H]3CC1)=C\CC[C@@]1(C)O[C@@H]21 showed a growth of 89.8%.
Work on O=C(N/N=C/C[C@@H]1[C@@H](/C=C/[C@@H](O)COc2cccc(Cl)c2)[C@H](O)C[C@@H]1O)c1ccncc1 yielded a growth of 102%.
For C#C[C@@]1(O)[C@@H](CO)O[C@@H](n2cc(-c3ccco3)c3c(N)ncnc32)[C@@H]1O, the growth was 61.7%.
C/C(=N/Nc1nc2ccccc2n1C)c1ccccn1 was tested, and the growth was -7.51% (active).
